The results in this text go back to paper PMC7862700, “An all-to-all approach to the identification of sequence-specific readers for epigenetic DNA modifications on cytosine”.

What all share (assay): DAPPL (digital affinity profiling via proximity ligation, sequencing); 10 mM Tris-HCl pH 7.5, 50 mM NaCl, 1 mM DTT, 4% glycerol, room temperature, 30 min; GST-TFs on glutathione beads, 16-mer random dsDNA library, 0.1% formaldehyde crosslink after washing; high values mean tight binding
One test deals with T1, FLI1 (Homo sapiens, UniProt Q01543 1-452).
T1 sequence: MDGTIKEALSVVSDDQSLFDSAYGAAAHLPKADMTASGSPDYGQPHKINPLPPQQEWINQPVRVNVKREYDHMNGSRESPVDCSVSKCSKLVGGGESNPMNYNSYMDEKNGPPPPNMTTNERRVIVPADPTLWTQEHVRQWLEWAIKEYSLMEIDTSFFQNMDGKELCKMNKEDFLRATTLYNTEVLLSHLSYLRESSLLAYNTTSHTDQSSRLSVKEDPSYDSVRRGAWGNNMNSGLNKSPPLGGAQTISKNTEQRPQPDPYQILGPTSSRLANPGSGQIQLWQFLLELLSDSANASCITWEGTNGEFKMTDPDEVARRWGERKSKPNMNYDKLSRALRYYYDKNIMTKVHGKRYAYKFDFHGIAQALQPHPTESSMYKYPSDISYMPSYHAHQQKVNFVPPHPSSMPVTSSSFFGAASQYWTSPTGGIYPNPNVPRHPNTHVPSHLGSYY
The settings on record: protein: recombinant; tags: N-terminal GST; dsDNA, one strand shown. In a few lines: (§1)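 Pools were built from human transcription factors expressed in yeast as GST fusions, captured on glutathione beads and DNA-barcoded, along with a tag-only sample. Incubation with 200 nmole of a 16-mer random double-stranded DNA library lasted 30 min at room temperature in Tris/NaCl/DTT/glycerol buffer, and was followed by washing, 0.1% formaldehyde crosslinking, proximity ligation, PCR amplification and Illumina NextSeq500 sequencing. Binding signal is the quotient of each hexamer's read frequency for a factor and its frequency for the tag-only sample.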

For another test, the target named is T2, ELK1 (Homo sapiens, UniProt P19419 1-428).
T2 sequence: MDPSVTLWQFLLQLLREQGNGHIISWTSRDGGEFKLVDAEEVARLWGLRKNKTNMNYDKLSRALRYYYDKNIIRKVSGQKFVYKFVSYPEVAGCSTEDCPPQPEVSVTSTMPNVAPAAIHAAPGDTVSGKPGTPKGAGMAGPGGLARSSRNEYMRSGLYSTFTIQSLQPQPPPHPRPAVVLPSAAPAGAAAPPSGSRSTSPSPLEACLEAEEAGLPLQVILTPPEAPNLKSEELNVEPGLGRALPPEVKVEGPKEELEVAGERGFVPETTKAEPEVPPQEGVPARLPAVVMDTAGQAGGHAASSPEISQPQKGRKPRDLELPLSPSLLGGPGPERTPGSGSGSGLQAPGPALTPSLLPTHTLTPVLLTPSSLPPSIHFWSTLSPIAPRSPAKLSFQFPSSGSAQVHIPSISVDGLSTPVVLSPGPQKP
The conditions noted are these: protein: recombinant; tags: N-terminal GST; dsDNA, one strand shown. The essentials: as §1

Another test has as its target T3, GABPA (Homo sapiens, UniProt Q06546 1-454).
T3 sequence: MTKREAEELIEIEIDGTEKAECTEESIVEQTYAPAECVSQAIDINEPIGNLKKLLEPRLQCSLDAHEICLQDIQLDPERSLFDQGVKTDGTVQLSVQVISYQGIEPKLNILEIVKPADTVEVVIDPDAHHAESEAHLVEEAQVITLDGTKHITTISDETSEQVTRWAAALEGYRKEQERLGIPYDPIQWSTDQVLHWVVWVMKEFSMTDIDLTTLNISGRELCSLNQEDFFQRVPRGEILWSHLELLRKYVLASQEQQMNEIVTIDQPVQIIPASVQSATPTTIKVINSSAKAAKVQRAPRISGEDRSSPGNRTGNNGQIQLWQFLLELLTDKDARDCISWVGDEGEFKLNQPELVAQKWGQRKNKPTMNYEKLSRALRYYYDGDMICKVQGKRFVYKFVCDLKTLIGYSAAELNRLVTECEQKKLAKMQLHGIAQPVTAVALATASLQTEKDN
The settings on record: protein: recombinant; tags: N-terminal GST; dsDNA, one strand shown. In a few lines: as §1

The target of another test is T4, ERG (Homo sapiens, UniProt P11308 1-479).
T4 sequence: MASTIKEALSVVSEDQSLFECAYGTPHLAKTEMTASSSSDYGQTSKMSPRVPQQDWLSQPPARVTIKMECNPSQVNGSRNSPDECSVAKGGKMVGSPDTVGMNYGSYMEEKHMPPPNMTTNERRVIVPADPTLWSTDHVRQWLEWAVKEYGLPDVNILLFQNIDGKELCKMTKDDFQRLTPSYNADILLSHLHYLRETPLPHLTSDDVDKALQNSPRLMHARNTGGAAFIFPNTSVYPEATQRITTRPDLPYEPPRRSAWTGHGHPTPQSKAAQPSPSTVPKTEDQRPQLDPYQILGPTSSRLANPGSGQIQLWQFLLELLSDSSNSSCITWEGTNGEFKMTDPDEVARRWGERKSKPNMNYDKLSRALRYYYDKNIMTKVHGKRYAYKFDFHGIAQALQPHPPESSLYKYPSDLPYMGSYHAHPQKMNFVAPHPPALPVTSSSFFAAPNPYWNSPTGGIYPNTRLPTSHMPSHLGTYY
The conditions noted are these: protein: recombinant; tags: N-terminal GST; dsDNA, one strand shown. In a few lines: as §1

The target of another test is ELF1 (Homo sapiens, UniProt P32519 1-619). The conditions noted are these: protein: recombinant; tags: N-terminal GST; dsDNA, one strand shown. In a few lines: as §1
A further test deals with T5, EHF (Homo sapiens, UniProt Q9NZC4 1-300).
T5 sequence: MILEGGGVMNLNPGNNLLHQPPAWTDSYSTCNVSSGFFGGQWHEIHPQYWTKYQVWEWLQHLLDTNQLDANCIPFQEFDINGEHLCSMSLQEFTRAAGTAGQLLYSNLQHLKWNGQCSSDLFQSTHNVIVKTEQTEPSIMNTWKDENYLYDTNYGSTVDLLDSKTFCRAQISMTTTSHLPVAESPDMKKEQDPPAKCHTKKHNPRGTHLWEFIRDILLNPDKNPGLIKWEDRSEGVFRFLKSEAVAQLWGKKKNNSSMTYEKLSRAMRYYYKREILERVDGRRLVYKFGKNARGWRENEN
The conditions noted are these: protein: recombinant; tags: N-terminal GST; dsDNA, one strand shown. In a few lines: as §1

The next test concerns the target SPI1 (Homo sapiens, UniProt P17947 1-270). The conditions noted are these: protein: recombinant; tags: N-terminal GST; dsDNA, one strand shown. The essentials: as §1
A further test concerns the target SPIB (Homo sapiens, UniProt Q01892 1-262). The settings on record: protein: recombinant; tags: N-terminal GST; dsDNA, one strand shown. In a few lines:
as §1

The next test addresses T6, ELK3 (Homo sapiens, UniProt P41970 1-407).
T6 sequence: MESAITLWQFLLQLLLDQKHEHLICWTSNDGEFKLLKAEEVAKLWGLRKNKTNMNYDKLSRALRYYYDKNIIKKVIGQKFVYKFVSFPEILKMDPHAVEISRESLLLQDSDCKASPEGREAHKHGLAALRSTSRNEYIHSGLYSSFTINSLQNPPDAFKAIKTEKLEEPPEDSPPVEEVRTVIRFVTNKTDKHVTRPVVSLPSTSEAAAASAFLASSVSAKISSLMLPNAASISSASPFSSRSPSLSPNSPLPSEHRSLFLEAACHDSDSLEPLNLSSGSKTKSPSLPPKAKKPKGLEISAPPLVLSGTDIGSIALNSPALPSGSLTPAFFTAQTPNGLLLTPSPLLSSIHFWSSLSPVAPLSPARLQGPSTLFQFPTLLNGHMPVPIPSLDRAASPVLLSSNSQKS
The conditions noted are these: protein: recombinant; tags: N-terminal GST; dsDNA, one strand shown. In a few lines:
as §1

A further test has as its target T7, FEV (Homo sapiens, UniProt Q99581 1-238).
T7 sequence: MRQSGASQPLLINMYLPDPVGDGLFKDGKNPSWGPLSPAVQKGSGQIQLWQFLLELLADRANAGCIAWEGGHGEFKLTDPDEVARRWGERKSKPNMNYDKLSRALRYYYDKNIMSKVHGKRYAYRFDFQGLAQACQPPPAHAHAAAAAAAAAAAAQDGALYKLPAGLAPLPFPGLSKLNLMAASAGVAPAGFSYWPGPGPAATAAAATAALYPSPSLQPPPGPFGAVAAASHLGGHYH
The settings on record: protein: recombinant; tags: N-terminal GST; dsDNA, one strand shown. In a few lines:
as §1

A further test deals with ETV5 (Homo sapiens, UniProt P41161 1-510). The conditions noted are these: protein: recombinant; tags: N-terminal GST; dsDNA, one strand shown. The essentials:
as §1

For the next test, the target named is HSF1 (Homo sapiens, UniProt Q00613 1-529). The conditions noted are these: protein: recombinant; tags: N-terminal GST; chain copies: 3; dsDNA, one strand shown. In a few lines:
as §1

The target in a further test is T8, SPIC (Homo sapiens, UniProt Q8N5J4 1-248).
T8 sequence: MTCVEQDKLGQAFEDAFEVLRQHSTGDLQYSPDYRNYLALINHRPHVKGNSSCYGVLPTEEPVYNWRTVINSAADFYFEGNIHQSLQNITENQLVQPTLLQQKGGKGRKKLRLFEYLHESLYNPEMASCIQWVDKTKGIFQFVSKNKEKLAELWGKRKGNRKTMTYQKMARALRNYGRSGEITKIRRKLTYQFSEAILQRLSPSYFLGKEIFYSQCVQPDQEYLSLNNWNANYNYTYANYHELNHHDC
The settings on record: protein: recombinant; tags: N-terminal GST; dsDNA, one strand shown. The essentials: as §1

The target of another test is ELF4 (Homo sapiens, UniProt Q99607 1-663). The settings on record: protein: recombinant; tags: N-terminal GST; dsDNA, one strand shown. The essentials:
as §1

Another test addresses T9, ELK4 (Homo sapiens, UniProt P28324-2 1-405).
T9 sequence: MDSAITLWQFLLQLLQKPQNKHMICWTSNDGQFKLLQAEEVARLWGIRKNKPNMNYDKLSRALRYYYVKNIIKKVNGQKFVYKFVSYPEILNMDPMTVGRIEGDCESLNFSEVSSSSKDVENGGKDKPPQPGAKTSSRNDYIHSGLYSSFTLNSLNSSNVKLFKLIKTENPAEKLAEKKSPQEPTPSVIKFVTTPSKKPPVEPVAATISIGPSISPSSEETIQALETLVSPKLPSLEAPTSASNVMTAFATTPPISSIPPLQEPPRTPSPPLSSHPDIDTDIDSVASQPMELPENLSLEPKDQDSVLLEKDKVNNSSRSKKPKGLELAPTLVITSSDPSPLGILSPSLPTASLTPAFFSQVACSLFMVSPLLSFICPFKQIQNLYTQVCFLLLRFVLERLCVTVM
The settings on record: protein: recombinant; tags: N-terminal GST; dsDNA, one strand shown. The essentials: as §1

The target in the next test is T10, ETV2 (Homo sapiens, UniProt O00321 1-342).
T10 sequence: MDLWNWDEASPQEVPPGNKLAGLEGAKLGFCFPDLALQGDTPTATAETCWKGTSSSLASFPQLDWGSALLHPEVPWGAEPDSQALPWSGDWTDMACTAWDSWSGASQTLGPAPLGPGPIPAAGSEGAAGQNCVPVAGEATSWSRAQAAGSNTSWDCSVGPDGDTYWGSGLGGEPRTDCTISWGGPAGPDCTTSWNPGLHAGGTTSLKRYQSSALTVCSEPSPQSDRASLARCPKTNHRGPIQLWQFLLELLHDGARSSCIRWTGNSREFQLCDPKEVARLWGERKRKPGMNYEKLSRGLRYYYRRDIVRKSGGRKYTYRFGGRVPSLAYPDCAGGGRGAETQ
The conditions noted are these: protein: recombinant; tags: N-terminal GST; dsDNA, one strand shown. The essentials:
as §1

The target in the next test is T11, ELF3 (Homo sapiens, UniProt P78545 1-371).
T11 sequence: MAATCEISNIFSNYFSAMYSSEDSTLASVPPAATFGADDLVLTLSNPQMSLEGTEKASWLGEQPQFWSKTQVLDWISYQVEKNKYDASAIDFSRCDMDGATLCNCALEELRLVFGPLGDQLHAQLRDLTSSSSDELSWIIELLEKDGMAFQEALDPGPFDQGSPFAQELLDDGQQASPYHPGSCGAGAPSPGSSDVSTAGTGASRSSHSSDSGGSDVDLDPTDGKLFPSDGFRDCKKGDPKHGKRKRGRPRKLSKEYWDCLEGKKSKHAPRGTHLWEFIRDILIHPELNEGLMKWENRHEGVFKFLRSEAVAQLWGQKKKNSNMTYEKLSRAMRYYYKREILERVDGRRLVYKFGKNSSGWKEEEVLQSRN
The settings on record: protein: recombinant; tags: N-terminal GST; dsDNA, one strand shown. In a few lines: as §1

For a further test, the target named is CRX (Homo sapiens, UniProt O43186 1-299). The settings on record: protein: recombinant; tags: N-terminal GST; dsDNA, one strand shown. In a few lines:
as §1

The target of the next test is ETV1 (Homo sapiens, UniProt P50549 1-477). The settings on record: protein: recombinant; tags: N-terminal GST; dsDNA, one strand shown. In a few lines: as §1
Sequence of ETV1 (P50549 whole entry): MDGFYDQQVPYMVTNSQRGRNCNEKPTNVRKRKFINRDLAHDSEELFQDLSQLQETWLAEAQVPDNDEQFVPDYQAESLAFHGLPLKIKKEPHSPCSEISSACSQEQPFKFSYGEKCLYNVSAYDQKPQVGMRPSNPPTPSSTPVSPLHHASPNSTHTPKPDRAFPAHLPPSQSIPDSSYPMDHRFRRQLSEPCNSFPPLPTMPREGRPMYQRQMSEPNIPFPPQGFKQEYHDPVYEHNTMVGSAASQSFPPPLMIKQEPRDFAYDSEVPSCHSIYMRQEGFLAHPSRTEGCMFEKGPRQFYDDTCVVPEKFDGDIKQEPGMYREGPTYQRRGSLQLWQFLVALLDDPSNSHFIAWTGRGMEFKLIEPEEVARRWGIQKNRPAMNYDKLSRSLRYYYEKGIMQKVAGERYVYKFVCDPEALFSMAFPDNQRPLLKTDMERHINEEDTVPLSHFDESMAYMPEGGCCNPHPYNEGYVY

Sequence of CRX (O43186 whole entry): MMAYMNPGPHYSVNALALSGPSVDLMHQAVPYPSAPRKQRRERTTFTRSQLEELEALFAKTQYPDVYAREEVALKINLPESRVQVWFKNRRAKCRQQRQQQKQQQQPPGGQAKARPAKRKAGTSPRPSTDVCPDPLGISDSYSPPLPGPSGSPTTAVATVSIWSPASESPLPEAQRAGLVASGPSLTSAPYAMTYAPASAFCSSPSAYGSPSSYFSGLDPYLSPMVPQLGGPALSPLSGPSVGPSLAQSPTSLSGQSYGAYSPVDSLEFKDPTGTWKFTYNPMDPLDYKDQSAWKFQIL
Sequence of ELF1 (P32519 whole entry): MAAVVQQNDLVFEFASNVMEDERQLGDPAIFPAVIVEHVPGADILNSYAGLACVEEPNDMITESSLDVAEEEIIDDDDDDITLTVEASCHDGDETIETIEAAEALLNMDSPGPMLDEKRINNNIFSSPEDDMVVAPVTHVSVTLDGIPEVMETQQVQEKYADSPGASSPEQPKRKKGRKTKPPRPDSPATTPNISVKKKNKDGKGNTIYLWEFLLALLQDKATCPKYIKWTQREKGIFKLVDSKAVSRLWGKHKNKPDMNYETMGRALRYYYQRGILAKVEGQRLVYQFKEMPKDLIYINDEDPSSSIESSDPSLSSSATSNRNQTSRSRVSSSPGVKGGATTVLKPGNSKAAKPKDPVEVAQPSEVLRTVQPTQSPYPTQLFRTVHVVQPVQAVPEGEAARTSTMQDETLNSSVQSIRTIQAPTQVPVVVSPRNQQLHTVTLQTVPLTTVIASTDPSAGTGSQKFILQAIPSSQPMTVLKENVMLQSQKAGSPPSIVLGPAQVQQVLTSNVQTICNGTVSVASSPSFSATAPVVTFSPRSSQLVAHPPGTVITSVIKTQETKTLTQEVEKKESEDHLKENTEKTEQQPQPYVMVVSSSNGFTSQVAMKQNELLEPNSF
Sequence of ETV5 (P41161 whole entry): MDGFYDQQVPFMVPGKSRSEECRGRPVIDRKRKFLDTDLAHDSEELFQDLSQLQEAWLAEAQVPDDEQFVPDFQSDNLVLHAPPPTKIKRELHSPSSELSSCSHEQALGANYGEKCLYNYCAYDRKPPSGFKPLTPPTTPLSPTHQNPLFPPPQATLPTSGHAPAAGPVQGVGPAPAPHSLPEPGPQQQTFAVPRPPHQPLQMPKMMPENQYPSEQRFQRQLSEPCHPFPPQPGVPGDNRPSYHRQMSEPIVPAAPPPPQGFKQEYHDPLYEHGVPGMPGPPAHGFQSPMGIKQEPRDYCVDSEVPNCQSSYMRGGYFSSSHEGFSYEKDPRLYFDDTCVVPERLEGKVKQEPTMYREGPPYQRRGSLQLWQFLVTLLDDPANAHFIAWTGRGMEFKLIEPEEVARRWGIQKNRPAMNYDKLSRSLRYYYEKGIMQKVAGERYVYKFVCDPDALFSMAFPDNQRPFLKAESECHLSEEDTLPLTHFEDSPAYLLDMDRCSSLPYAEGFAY
Sequence of SPIB (Q01892 whole entry): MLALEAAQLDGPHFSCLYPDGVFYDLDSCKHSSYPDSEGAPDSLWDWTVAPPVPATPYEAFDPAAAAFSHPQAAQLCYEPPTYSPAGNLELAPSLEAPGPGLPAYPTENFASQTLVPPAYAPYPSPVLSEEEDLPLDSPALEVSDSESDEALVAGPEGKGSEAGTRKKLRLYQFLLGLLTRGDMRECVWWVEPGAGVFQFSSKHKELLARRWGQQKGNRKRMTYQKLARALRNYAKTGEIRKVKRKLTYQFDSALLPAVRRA
Sequence of ELF4 (Q99607 whole entry): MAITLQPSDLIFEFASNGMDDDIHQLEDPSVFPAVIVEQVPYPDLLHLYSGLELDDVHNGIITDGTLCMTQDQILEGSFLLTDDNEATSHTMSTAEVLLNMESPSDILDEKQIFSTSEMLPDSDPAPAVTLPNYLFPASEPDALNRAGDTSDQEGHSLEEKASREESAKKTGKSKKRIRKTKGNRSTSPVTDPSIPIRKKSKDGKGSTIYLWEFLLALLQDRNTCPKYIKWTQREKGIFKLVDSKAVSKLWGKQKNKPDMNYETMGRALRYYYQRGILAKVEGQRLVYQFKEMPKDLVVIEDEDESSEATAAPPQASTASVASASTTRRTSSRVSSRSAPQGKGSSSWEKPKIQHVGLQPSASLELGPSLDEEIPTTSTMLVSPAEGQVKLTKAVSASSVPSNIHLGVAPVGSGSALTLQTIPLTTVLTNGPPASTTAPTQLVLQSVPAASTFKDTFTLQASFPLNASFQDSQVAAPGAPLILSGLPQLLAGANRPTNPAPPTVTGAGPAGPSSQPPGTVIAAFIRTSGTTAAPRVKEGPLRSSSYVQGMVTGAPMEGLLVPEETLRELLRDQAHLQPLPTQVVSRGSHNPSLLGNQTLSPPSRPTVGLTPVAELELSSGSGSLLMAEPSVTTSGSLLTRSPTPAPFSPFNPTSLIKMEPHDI
Sequence of HSF1 (Q00613 whole entry): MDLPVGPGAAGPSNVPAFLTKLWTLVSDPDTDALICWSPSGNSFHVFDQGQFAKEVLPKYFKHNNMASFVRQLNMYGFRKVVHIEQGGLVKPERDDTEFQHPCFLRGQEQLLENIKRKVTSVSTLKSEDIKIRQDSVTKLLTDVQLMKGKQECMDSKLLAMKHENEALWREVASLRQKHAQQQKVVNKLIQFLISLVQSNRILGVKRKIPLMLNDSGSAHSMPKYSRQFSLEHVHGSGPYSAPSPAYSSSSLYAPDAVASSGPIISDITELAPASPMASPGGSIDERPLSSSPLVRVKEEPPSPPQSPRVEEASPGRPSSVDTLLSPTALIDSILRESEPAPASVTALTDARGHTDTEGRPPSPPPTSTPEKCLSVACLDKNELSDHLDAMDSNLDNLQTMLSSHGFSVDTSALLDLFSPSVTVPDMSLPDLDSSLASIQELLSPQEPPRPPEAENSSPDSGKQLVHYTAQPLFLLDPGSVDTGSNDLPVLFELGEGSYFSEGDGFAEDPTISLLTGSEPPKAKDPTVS

Take TATAGA: the binding signal is 1.02 fold enrichment (6-mer frequency, TF over GST control) in the test with FLI1; 1.07 fold enrichment (6-mer frequency, TF over GST control) with ELK1; 1.12 fold enrichment (6-mer frequency, TF over GST control) with GABPA; 1 fold enrichment (6-mer frequency, TF over GST control) in the test with ERG; 1.13 fold enrichment (6-mer frequency, TF over GST control) with ELF1; 1.07 fold enrichment (6-mer frequency, TF over GST control) in the test with EHF. The binding signal is 1.13 fold enrichment (6-mer frequency, TF over GST control) in the test with SPI1; 1.07 fold enrichment (6-mer frequency, TF over GST control) with SPIB; 1.14 fold enrichment (6-mer frequency, TF over GST control) in the test with ELK3; 1.04 fold enrichment (6-mer frequency, TF over GST control) in the test with FEV; 1.08 fold enrichment (6-mer frequency, TF over GST control) with ETV5; 1.52 fold enrichment (6-mer frequency, TF over GST control) in the test with HSF1. The binding signal in the test with SPIC was 1.04 fold enrichment (6-mer frequency, TF over GST control); with ELF4 it was 1.09 fold enrichment (6-mer frequency, TF over GST control); with ELK4, 1 fold enrichment (6-mer frequency, TF over GST control); in the test with ETV2, 1.08 fold enrichment (6-mer frequency, TF over GST control); with ELF3, 1.17 fold enrichment (6-mer frequency, TF over GST control); with CRX it was 1.45 fold enrichment (6-mer frequency, TF over GST control). For the same sequence, the binding signal with ETV1 is 1.13 fold enrichment (6-mer frequency, TF over GST control).
